Where “and” joins values, the source holds several entries; their conditions need not be identical. Equal entries are not always repeated. Inconclusive results are not listed. A call without a number means that no potency is given here. Some compounds were tested as several samples or in several runs, with calls that do not always agree. Calls of active or inactive are those of the source. Unless noted, the call rests on the fitted dose curve; in most records, active means well fitted curve in the direction sought with a large enough effect; inconclusive means small, poorly fitted or top-dose-only effect, or another doubt; inactive means no such curve, though single readings can be large; an effect the other way counts as inactive or inconclusive.
Legend:
[1] = target: Cytochrome P450 2D6 (Homo sapiens) (UniProt P10635); test: Cytochrome P450 family 2 subfamily D member 6 (CYP2D6) small molecule antagonists: luciferase biochemical (cell-free) qHTS assay (AID 1645840; active means well fitted curve in the direction sought with a large enough effect in the repeat runs; an effect the other way counts as inactive or inconclusive; further: nearly all actives have a fitted effect of over 55% in size; further: potency means the concentration at half of the fitted maximal effect)
Summary of the method: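 P450-Glo CYP2D6 system: proluciferin substrate converted by enzyme to luciferin, read by luminescence proportional to activity. Enzyme-substrate mix with compound 10 min at room temperature, then NADPH regeneration 1 h before detection reagent.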

[2] = target: Cytochrome P450 2C9 (Homo sapiens) (UniProt P11712); test: Cytochrome P450 family 2 subfamily C member 9 (CYP2C9) small molecule antagonists: luciferase biochemical (cell-free) qHTS assay (AID 1645842; active means well fitted curve in the direction sought with a large enough effect in the repeat runs; an effect the other way counts as inactive or inconclusive; further: nearly all actives have a fitted effect of over 55% in size; further: potency means the concentration at half of the fitted maximal effect)
Summary of the method: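 P450-Glo CYP2C9 system: proluciferin substrate with enzyme in mix containing 0.4% BSA, 10 min at room temperature, then NADPH regeneration solution added and incubated 1 h at 37C. Detection reagent stopped reaction; luminescence read after 20 min as RLU.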

[3] = target: Papain (Carica papaya) (UniProt P00784); test: Primary qHTS assay for inhibitors of the protease papain (AID 1645873);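 further: papain turnover of Z-FR-AMC read as the AMC fluorescence gain over 10 min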; further: potency means the concentration at half of the fitted maximal effect
[4] = Primary qHTS for inhibitors of nuclear receptor binding SET domain protein 2 (NSD2) in an isogenic RCH-ACV NSD2 p.E1099K mutant (9B) (AID 1645876); further: nearly all actives have a fitted effect of over 70% in size; further: potency means the concentration at half of the fitted maximal effect
[5] = Primary qHTS for inhibitors of nuclear receptor binding SET domain protein 2 (NSD2) in an RCH-ACV wild type WT cells (2C) (AID 1645877); further: nearly all actives have a fitted effect of over 70% in size; further: potency means the concentration at half of the fitted maximal effect
[6] = target: Rap guanine nucleotide exchange factor 3 (Homo sapiens) (UniProt O95398); test: Confirmatory qHTS for antagonist of cAMP-regulated guanine nucleotide exchange factor 3 (EPAC1) (AID 1645880); further: nearly all actives have a fitted effect of over 55% in size
Summary of the method: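 Released BODIPY-GDP fluoresces less than Rap1-bound BODIPY-GDP; the signal is followed at 480/540 nm at 5-min intervals over 30 min, after 5 min at room temperature. Reactions contain 100 nM EPAC1, 250 nM RAP1B-BODIPY-GDP and 50 uM GDP; results are normalized to ATA and DMSO.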

[7] = target: Rap guanine nucleotide exchange factor 3 (Homo sapiens) (UniProt O95398); test: Confirmatory qHTS for agonist of cAMP-regulated guanine nucleotide exchange factor 3 (EPAC1) (AID 1645881); further: nearly all actives have a fitted effect of over 75% in size; further: potency means the concentration at half of the fitted maximal effect
[8] = target: Rap guanine nucleotide exchange factor 4 (Homo sapiens) (UniProt Q8WZA2); test: Confirmatory qHTS for agonist of cAMP-regulated guanine nucleotide exchange factor 4 (EPAC2) (AID 1645884);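 further: nucleotide exchange releases bodipy-GDP from Rap1 and this lowers its fluorescence; nearly all actives have a fitted effect of over 65% in size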; further: potency means the concentration at half of the fitted maximal effect
[9] = target: Cytochrome P450 3A4 (Homo sapiens) (UniProt P08684); test: Cytochrome P450 family 3 subfamily A member 4 (CYP3A4) small molecule antagonists: luciferase qHTS assay (AID 1645841; active means well fitted curve in the direction sought with a large enough effect in the repeat runs; an effect the other way counts as inactive or inconclusive; further: nearly all actives have a fitted effect of over 45% in size)
Summary of the method: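 P450-Glo CYP3A4 enzyme with proluciferin substrate was preincubated with DMSO-dissolved compounds for 10 min at room temperature. NADPH regeneration solution started a 1 h reaction. Detection reagent stopped it, and luminescence was read after 20 min.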

Cytochrome P450 2C9 (Homo sapiens), sequence (P11712 whole entry, looked up): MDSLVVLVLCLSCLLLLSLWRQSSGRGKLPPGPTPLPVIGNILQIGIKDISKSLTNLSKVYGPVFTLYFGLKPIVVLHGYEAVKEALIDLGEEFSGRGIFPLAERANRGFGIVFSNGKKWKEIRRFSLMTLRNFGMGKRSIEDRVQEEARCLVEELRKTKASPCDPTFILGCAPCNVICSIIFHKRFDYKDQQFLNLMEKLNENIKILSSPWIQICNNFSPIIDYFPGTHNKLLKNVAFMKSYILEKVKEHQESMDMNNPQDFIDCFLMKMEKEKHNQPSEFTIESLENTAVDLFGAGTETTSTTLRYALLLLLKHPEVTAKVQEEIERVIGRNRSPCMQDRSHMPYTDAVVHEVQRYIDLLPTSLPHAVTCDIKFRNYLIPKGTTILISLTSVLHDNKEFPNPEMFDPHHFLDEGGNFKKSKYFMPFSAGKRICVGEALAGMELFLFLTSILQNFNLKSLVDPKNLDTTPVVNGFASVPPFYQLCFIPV
Rap guanine nucleotide exchange factor 4 (Homo sapiens), sequence (Q8WZA2 whole entry, looked up): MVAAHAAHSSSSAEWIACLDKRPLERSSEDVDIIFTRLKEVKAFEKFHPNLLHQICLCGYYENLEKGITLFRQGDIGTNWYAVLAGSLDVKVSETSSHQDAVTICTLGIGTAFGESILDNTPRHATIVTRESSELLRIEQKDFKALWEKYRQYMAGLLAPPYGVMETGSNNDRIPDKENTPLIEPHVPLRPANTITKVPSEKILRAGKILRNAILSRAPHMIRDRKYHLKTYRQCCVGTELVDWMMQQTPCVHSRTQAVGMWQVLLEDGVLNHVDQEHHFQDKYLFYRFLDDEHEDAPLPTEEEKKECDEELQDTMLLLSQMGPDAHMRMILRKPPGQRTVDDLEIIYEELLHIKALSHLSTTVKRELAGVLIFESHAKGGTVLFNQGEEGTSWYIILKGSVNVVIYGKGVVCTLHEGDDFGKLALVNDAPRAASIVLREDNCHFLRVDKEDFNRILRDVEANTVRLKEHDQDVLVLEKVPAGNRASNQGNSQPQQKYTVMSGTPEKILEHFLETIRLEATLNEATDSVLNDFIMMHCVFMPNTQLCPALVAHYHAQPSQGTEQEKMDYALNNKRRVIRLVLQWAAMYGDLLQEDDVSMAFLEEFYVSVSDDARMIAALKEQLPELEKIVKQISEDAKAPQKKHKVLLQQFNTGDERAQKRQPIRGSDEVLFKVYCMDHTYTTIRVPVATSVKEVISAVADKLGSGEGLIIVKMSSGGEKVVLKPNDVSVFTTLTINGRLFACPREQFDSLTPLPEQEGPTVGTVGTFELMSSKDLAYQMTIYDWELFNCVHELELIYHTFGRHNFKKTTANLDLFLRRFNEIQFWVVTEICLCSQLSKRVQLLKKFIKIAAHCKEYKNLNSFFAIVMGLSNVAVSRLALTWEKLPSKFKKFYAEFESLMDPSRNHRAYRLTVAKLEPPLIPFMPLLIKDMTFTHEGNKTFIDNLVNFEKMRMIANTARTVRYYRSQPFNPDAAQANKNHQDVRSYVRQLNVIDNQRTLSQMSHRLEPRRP
Rap guanine nucleotide exchange factor 3 (Homo sapiens), sequence (O95398 whole entry, looked up): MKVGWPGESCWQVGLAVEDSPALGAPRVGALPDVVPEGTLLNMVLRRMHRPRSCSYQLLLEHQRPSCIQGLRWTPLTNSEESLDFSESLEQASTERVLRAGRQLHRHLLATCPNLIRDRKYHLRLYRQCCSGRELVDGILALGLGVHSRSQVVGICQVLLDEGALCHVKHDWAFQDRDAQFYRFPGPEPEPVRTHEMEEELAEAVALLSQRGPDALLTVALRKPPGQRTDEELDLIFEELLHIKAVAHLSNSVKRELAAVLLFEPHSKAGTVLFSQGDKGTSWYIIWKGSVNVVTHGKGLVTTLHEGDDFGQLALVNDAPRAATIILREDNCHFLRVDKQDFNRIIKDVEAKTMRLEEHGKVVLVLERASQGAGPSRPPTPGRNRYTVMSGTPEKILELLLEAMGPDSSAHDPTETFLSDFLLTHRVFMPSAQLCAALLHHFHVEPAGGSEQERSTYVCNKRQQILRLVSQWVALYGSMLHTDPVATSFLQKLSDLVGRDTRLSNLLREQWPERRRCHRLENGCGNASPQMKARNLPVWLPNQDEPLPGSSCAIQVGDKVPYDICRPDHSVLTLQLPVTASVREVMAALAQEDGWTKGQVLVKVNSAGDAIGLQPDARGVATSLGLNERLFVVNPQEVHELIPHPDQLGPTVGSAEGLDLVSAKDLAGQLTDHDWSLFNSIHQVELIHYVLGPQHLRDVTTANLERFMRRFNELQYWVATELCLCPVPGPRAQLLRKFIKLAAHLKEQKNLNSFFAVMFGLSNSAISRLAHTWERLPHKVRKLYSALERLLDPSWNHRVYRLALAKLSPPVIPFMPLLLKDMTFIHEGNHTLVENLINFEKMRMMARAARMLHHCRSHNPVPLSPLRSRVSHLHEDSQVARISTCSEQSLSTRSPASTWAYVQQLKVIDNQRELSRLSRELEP
Papain (Carica papaya), sequence (P00784 whole entry, looked up, the tested form may be a part): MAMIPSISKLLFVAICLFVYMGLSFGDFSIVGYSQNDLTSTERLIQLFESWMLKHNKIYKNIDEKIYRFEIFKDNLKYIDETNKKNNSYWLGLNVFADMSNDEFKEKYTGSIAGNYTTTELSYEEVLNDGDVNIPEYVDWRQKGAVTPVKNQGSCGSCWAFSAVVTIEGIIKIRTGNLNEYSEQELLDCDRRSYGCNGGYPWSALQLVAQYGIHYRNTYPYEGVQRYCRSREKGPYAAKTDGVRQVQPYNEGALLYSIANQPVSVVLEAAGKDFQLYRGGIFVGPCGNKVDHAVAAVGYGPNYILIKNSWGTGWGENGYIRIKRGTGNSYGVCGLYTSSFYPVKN
Cytochrome P450 2D6 (Homo sapiens), sequence (P10635 whole entry, looked up): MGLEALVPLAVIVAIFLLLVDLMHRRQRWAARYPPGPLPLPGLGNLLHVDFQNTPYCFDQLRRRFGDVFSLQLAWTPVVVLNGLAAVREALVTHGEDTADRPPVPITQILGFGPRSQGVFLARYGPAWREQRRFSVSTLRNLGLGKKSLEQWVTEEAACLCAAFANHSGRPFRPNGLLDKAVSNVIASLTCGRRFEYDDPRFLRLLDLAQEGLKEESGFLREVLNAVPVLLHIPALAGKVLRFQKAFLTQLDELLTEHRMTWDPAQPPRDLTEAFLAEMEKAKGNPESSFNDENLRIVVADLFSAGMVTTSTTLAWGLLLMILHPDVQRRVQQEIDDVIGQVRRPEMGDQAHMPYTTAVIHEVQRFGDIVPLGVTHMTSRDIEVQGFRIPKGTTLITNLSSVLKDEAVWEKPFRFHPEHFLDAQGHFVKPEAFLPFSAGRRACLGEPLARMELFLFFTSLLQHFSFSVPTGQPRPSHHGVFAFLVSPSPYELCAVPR
Cytochrome P450 3A4 (Homo sapiens), sequence (P08684 whole entry, looked up): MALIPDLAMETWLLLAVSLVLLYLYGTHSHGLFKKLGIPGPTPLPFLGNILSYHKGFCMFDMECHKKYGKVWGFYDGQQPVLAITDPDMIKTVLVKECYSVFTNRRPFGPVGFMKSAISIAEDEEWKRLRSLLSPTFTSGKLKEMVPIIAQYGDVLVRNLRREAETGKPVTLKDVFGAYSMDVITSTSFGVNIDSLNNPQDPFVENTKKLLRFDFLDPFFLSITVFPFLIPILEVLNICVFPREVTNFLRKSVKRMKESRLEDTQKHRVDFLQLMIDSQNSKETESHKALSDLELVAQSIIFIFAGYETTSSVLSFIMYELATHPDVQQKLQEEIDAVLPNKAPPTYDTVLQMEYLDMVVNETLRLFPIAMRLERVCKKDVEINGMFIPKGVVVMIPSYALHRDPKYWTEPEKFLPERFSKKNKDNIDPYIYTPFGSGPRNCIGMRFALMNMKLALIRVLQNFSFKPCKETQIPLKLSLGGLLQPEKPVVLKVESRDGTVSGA

Structure (SMILES)	Potency [1]	Potency [2]	Potency [3]	Potency [4]	Potency [5]	outcome [6]	Potency [7]	Potency [8]	outcome [9]
O=C1N(c2ccccc2)c2ccccc2C1(Cc1ccncc1)Cc1ccncc1	inactive	2.19 µM (active)	inactive	inactive	inactive				
NC(=O)OCC(COC(N)=O)c1ccccc1	inactive	inactive	inactive	inactive	inactive				
CC(C)Cc1ccc(C(C)C(=O)O)cc1 (stereo not given)	inactive	inactive	inactive	inactive	inactive				
OCCN(CCO)c1nc(N2CCCCC2)c2nc(N(CCO)CCO)nc(N3CCCCC3)c2n1	4.9 µM (active)		inactive	6.68 µM (active) and inactive	6.68 µM (active) and inactive	inactive	79.3 µM (active) and 70.6 µM (active) and 63 µM (active)	79.3 µM (active) and 70.6 µM (active) and 112 µM (active)	
Clc1ccc2c(c1)C(N1CCNCC1)=Nc1ccccc1O2	4.36 µM (active)	inactive	inactive	inactive	inactive				
CC(=O)OCC(CCn1cnc2cnc(N)nc21)COC(C)=O	inactive	inactive	inactive	inactive	inactive				
Nc1c2c(nc3ccccc13)CCCC2	9.77 µM (active)	inactive		inactive	inactive				
O=C1Cc2cc(CCN3CCN(c4nsc5ccccc45)CC3)c(Cl)cc2N1	9.77 µM (active)		3.55 µM (active)	15 µM (active)	20.5 µM (active)				
CC(C(=O)O)c1cccc(C(=O)c2ccccc2)c1 (stereo not given)		19.5 µM (active)	inactive						
COc1cc2nc(N3CCN(C(=O)c4ccco4)CC3)nc(N)c2cc1OC	inactive	inactive		13 µM (active)	13 µM (active)				
O=C(Nc1ccc([N+](=O)[O-])cc1Cl)c1cc(Cl)ccc1O	13.5 µM (active)	4.77 µM (active)	inactive	11.8 µM (active)	11.8 µM (active)				
CC12CC3CC(C)(C1)CC(N)(C3)C2	inactive		inactive	inactive					
Cn1c(=O)c2[nH]cnc2n(C)c1=O	inactive		inactive	inactive	inactive				
CC1COc2c(N3CCN(C)CC3)c(F)cc3c(=O)c(C(=O)O)cn1c23 (stereo not given)	inactive	inactive		inactive	inactive				
COc1ccccc1N1CCN(CC(O)COc2cccc3ccccc23)CC1 (stereo not given)	0.436 µM (active)		inactive						
CC(C)(C)C(=O)Oc1ccc(S(=O)(=O)Nc2ccccc2C(=O)NCC(=O)O)cc1	inactive		inactive	inactive	inactive				
CN1CCN2c3ccccc3Cc3ccccc3C2C1 (stereo not given)		inactive	inactive						
COC(=O)Nc1nc2ccc(C(=O)c3cccs3)cc2[nH]1	inactive	inactive	inactive	13.3 nM (active) and 93.4 nM (active)	9.4 nM (active) and 66.1 nM (active)	inactive	inactive	inactive	
CN1CCN(CCCN2c3ccccc3Sc3ccc(Cl)cc32)CC1	0.155 µM (active)	inactive	inactive				inactive		
CN(Cc1cnc2nc(N)nc(N)c2n1)c1ccc(C(=O)N[C@@H](CCC(=O)O)C(=O)O)cc1	inactive			9.4 nM (active) and 148 nM (active)	9.4 nM (active) and 148 nM (active)				
O=C(CCCN1CCC(O)(c2ccc(Cl)cc2)CC1)c1ccc(F)cc1		inactive	inactive						
CC1(C)O[C@H]2CC(=O)OC[C@]23[C@H]2CC[C@@]4(C)[C@H](c5ccoc5)OC(=O)[C@H]5O[C@]54[C@]2(C)C(=O)C[C@@H]13	inactive	inactive		inactive	inactive				
Cc1ccccc1N1C(=O)c2cc(S(N)(=O)=O)c(Cl)cc2NC1C (stereo not given)	inactive	inactive		inactive	inactive				
Cc1ccc(C(=O)Nc2ccc(S(=O)(=O)O)c3cc(S(=O)(=O)O)cc(S(=O)(=O)O)c23)cc1NC(=O)c1cccc(NC(=O)Nc2cccc(C(=O)Nc3cc(C(=O)Nc4ccc(S(=O)(=O)O)c5cc(S(=O)(=O)O)cc(S(=O)(=O)O)c45)ccc3C)c2)c1	inactive	inactive	7.08 µM (active)	inactive	inactive				
CC[C@@]1(O)C(=O)OCc2c1cc1n(c2=O)Cc2cc3c(CN(C)C)c(O)ccc3nc2-1	inactive	inactive	28.2 µM (active)	16.8 nM (active) and 57.8 nM (active)	10.6 nM (active) and 23 nM (active)	inactive		inactive	
CCOC(=O)Nc1ccc(NCc2ccc(F)cc2)nc1N	3.09 µM (active)			inactive	inactive	inactive	inactive	inactive	
CCN1CCCC1CNC(=O)c1cc(S(=O)(=O)CC)c(N)cc1OC (stereo not given)		inactive	inactive	inactive	inactive				inactive
CC(COc1ccccc1)N(CCCl)Cc1ccccc1 (stereo not given)	0.723 µM (active)	12.1 µM (active)		inactive	inactive				
O=c1[nH]cc(F)c(=O)[nH]1	inactive	inactive	inactive	13.2 µM (active)	23.7 µM (active) and 14.8 µM (active)				
Clc1ccccc1C(c1ccccc1)(c1ccccc1)n1ccnc1	9.77 µM (active)	0.977 µM (active)	inactive	10.5 µM (active)	9.34 µM (active)	inactive	inactive	inactive	

Source: PubChem BioAssay (NCATS)
